Experimental findings from ChEMBL document CHEMBL3988442, “University of Dundee, Small-Polar-MMV Screening Library” (2021) are described below.

The campaign covered roughly 48,000 compounds. About 13,000 (27%) showed an effect of 50% or more. The list shows a part of the results.

In this experiment the test system is Wolbachia pipientis. The experiment can be described thus: Anti-Wolbachia Cell-Based Screen. Details: scale not given: in the data most compounds retested in dose-response had high values. It counts as functional. To be noted: 5 µM.
In the case of `C=C(C)CN(CC)C(=O)c1cc(C)ccc1NS(C)(=O)=O`, the “Percent Effect” value worked out at 12.91%.
Regarding `O=C(CCc1ccc(Cl)cc1)N1CCC(O)(C(F)(F)F)C1` (configuration not stated), the “Percent Effect” value is listed as 8.106%.
Under `CCn1c(C2CCNCC2)nn(CCCc2ccccc2)c1=O` stands 0.4782%; under `Cc1nnnn1CCC(=O)N1CCC2(CCC(=O)N(CC3CC3)C2)CC1`, 115.6%.
The figure for `COc1cccc(OC)c1OCCN1C(=O)CCNC1=O` is 70.56%.
The figure for `NS(=O)(=O)N1CCC(C(=O)Nc2cccc(OC(F)F)c2)CC1` is 23.74%.
Consider `Cc1nc(CN(C)C2CCN(Cc3ccc4c(c3)CCC4)C2)no1` (configuration not stated), for which the “Percent Effect” value turned out to be 94.75%.
The figure for `Cc1ccsc1CN(CCN(C)C)C(=O)C1=NNC(=O)CC1` is -65.43%.
Under `CN(C)C(=O)NC[C@H]1OC[C@@H]2CCN(Cc3ccoc3)C[C@@H]21` stands -34.99%.
The figure for `Cc1cc(C)n(C2CCN(C(=O)c3cn4ccsc4n3)C2)n1` (configuration not stated) is -17.41%.
`CC(=O)N1CCC(c2nc3ccc(NC4CCC4)cn3n2)CC1.O=C(O)C(F)(F)F`: the “Percent Effect” value came to 124.1%.
Under `CN(C)CCN1C(=O)CO[C@@H]2CN(c3ncc(F)cn3)C[C@H]21` stands -1.223%; under `COCc1c(Br)cccc1NC(=O)CC(F)(F)F`, -8.675%.
Consider `Cc1ncc2c(n1)C1(CCN(C(=O)C3CC3)CC1)OCC2.Cl`, for which the “Percent Effect” value worked out at 134.7%.
Under `CC(C)c1noc(CCC(=O)N2CCCC(n3ccnc3)C2)n1` (configuration not stated) stands 13.44%; under `Cc1oncc1C(=O)N1CC[C@H]2[C@H](C[C@@H](CN(C)C)N2CC2CC2)C1.O=C(O)C(F)(F)F.O=C(O)C(F)(F)F`, 105.6%.
For the molecule `Cc1cc(C(=O)N2CCCC(c3nccn3Cc3cscn3)C2)on1` (configuration not stated), the “Percent Effect” value is recorded as -8.995%.
Under `COc1cc(C(=O)N2CCCC(CNS(C)(=O)=O)C2)cc(OC)c1C` (configuration not stated) stands 0.06204%; under `COCC(=O)N1CCC2(CCN(Cc3ccc(C)cc3)CC2)CC1.O=C(O)C(F)(F)F`, -3.723%; under `COc1cc(C)c(CN2CCC3(CC2)C(C(=O)O)CC(=O)N3C)cc1C` (configuration not stated), 7.232%.
The figure for `Cc1cnn(CC2CCCCN2C(=O)c2ccccc2-n2cccn2)c1` (configuration not stated) is 109.2%.
Under `CN(C)S(=O)(=O)N1CC(c2ccnc(Nc3ccccn3)n2)C1` stands 81.46%; under `CCCC(=O)N(C)Cc1nc(N2CCCC2)ncc1-c1ccncc1.Cl`, 137.6%.
Consider `CC(C)CN1CCN(C)C2(CCN(c3nccs3)CC2)C1=O.O=C(O)C(F)(F)F`, for which the “Percent Effect” value was -15.41%.
Turning to `C[C@@H]1CN(C(=O)c2cc(Cn3cnc4ccccc43)on2)C[C@H](C)O1`, the “Percent Effect” value came to -0.2425%.
The figure for `CN(C)Cc1nnc(C2CCCN(Cc3ccc(Cl)s3)C2)n1C` (configuration not stated) is -1.038%; for `CCOc1ccccc1NC(=O)Nc1cc(N2CCCC2)ncn1` it is -20.57%.
On to `COc1cccc(-c2noc(C3CCN(Cc4cn(C)nc4C)C3)n2)c1` (configuration not stated), for which the “Percent Effect” value worked out at -2.203%.
As to `CC(C)c1ccc(O)c(C(=O)NC2CCN(c3ncccn3)CC2)c1`, the “Percent Effect” value was 6.653%.
In the case of `COc1ccc([C@@H]2CN(c3cc(C(=O)O)ccn3)C[C@H]2N(C)C)cc1`, the “Percent Effect” value is given as -11.81%.
Under `CCNC(=O)C1CCCN(C(=O)Nc2ccc3c(c2)CCCN3C)C1` (configuration not stated) stands -0.07324%; under `Cc1cc(CNC(=O)NCC(O)c2cccc(C(F)(F)F)c2)no1` (configuration not stated), -1.276%; under `CCOCC(O)CN1CCN(C(=O)c2cc(C)ccc2F)CC1` (configuration not stated), 114.4%.
For `O=C(O)c1cc(C2=CCCCC2)cc(S(=O)(=O)NCc2ccccn2)c1`, the “Percent Effect” value is reported as -10.69%.
Under `CS(=O)(=O)NC1CCN(C(=O)NCc2cc[nH]n2)CC1` stands 108.2%; under `CN1CCN(C2CCN(CCOc3cccc(Cl)c3)CC2)C1=O`, 94.86%; under `Cn1cc(C(=O)O)c(-c2ccc(F)cc2F)n1`, -6.689%.
Under `Cc1nc(C)n(CC2CN(c3ncnc4[nH]ccc34)CCO2)n1` (configuration not stated) stands 9.938%; under `Cc1ccc(C(=O)N2CCCCC2CN(C)C)cc1` (configuration not stated), 107.2%.
Under `COc1ccccc1CN(Cc1cccnc1)Cc1c[nH]c(C)n1` stands -35.67%; under `NC(=O)c1ccc(N2CCCCC2)c(NC(=O)c2ccc(F)cc2F)c1`, -3.643%; under `CC(=O)Nc1ccc2c(c1)nc1n2[C@@H](CNCc2ccccc2)COC1`, -2.529%.
Regarding `CN1CC(c2ccccc2)CC2(CCN(C(=O)c3ccccc3)CC2)C1` (configuration not stated), the “Percent Effect” value is reported as 1.137%.
The figure for `CN1CCC(NC(=O)NCCNc2ccccn2)CC1` is 10.59%; for `Cn1cc(CCNCC2CNc3ccnn3C2)cn1` (configuration not stated) it is -8.259%.
`N#CCc1ccc(OCC(=O)N2CCCC(n3cccn3)C2)cc1` (configuration not stated): the “Percent Effect” value is on record as -0.2298%.
Under `Cc1c(C(=O)NCC(F)(F)F)nnn1-c1ccccc1Cl` stands -14.83%; under `Fc1ccc(CN2CCO[C@H]3[C@H](OCCN4CCCC4)CC[C@@H]32)cc1.O=C(O)C(F)(F)F.O=C(O)C(F)(F)F`, -15.45%; under `CC(C)c1noc(CN(Cc2cccs2)C2CC2)n1`, 16.09%.
The figure for `O=C(c1cccnc1SC/C=C/c1ccccc1)N1CCOCC(O)C1` (configuration not stated) is 8.468%; for `O=C(Cc1csc(-c2ccccc2)n1)N[C@@H](C(=O)O)c1ccccc1` it is 112.5%.
Consider `CC(=O)N1CCC(c2ccnc(Nc3cncnc3)n2)CC1`, for which the “Percent Effect” value was 88.64%.
As for `CC(O)c1cccc(-n2c(CCC(=O)O)nc3ccccc32)c1` (configuration not stated), the “Percent Effect” value is reported as 17.57%.
Consider `CC(C)(C)c1ncc(CNc2ccn(CCc3ccncc3)n2)s1`, for which the “Percent Effect” value is listed as 6.667%.
For the molecule `CCN(C)S(=O)(=O)N1CCCC1CC(=O)c1cccs1` (configuration not stated), the “Percent Effect” value is listed as 13.08%.
Under `Cn1cnc2c1CCN(CC(O)c1ccc3c(c1)OCCO3)C2` (configuration not stated) stands 2.698%; under `Cc1n[nH]cc1CNC1CCN(c2cccc(C(F)(F)F)c2)CC1`, -2.63%.
Regarding `Fc1cccc(-c2nc(CN3CCOC(Cn4cccn4)C3)co2)c1` (configuration not stated), the “Percent Effect” value was 1.83%.
The figure for `CN(CC(=O)Nc1nc2c(s1)CCC2)C(=O)c1cccs1` is 12.75%.
The figure for `Cc1[nH]c2ccc(Cl)cc2c1CCNc1ncnc2c1CCNC2` is 12.31%; for `CC(=O)N1CCN(c2cc(N(C)C)cnn2)CC1` it is 5.157%.
The figure for `CNC(=O)C1(N(C)CCc2ccccc2)Cc2ccccc2C1` is 30.02%; for `COC(=O)[C@H]1C[C@@H](O)CCN1S(=O)(=O)c1cc(Cl)ccc1OC` it is -10.78%.
With `CCCC(NC(=O)c1cnccn1)c1nnc2ccccn12` (configuration not stated), the “Percent Effect” value is listed as 41.87%.
Under `CC(C)C1CN(C(=O)Nc2cnn(CC(F)F)c2)CCO1` (configuration not stated) stands 14.22%.
Under `Cc1noc(C)c1CN(C)C(C)c1cccs1` (configuration not stated) stands -4.592%; under `Cc1nn(CC(=O)N2CCN(Cc3cnn(C)c3C)CC2)cc1Cl`, 97.92%; under `COCc1ccccc1C(=O)NCC(O)c1ccc(Cl)s1` (configuration not stated), 11.9%.
Under `O=C(NCc1cccs1)[C@H]1CO[C@H]2CCN(C3CCCC3)C[C@H]2C1.O=C(O)C(F)(F)F` stands 106.7%.
On to `Cc1csc(NC(=O)[C@@H]2C[C@H]3[C@H](CCN3S(C)(=O)=O)O2)n1`, for which the “Percent Effect” value was found to be 118.9%.
Under `CC(=O)N1CCN(C(=O)C2SCCc3sccc32)CC1` (configuration not stated) stands -2.542%; under `Cc1nc(CCN)cc(N2CCCN(C(=O)c3ccco3)CC2)n1`, -5.504%.
On to `Cc1oc(C)c(C(=O)NCc2cccnc2N(C)C)c1C`, for which the “Percent Effect” value is on record as -9.408%.
With `CCOCc1ccccc1CNc1ccc2nncn2n1`, the “Percent Effect” value was -4.273%.
Consider `CNCc1cc(F)ccc1Oc1ccc(F)cc1F`, for which the “Percent Effect” value is 116%.
Take `COCC(=O)N1CC[C@@H](N2CCOCC2)[C@@H]1Cc1ccccc1`: the “Percent Effect” value is recorded as -5.655%.
The figure for `Cc1cnc(N2CCC3(CC2)CC(N(C)Cc2ccncc2)C3)nc1.O=C(O)C(F)(F)F.O=C(O)C(F)(F)F` is -8.3%.
The figure for `CC(=O)NCCC1CCCCN1S(=O)(=O)c1cccc(C#N)c1` (configuration not stated) is -10.91%; for `NC(=O)CSCC(=O)NCC1CCCC1` it is 107.6%; for `CC1(C)CC1(C(=O)N1CC(c2cccnc2)C1)c1ccccc1F` (configuration not stated) it is -22.23%.
For `Cc1cccc(NC(=O)NC2CCN(C3CCOC3)CC2)c1` (configuration not stated), the “Percent Effect” value is -12.46%.
For the molecule `CN(C)C(=O)COC[C@]12COC[C@H]1CN(CC1CCC1)C2.O=C(O)C(F)(F)F`, the “Percent Effect” value is -8.978%.
Under `CC(C)S(=O)(=O)N1C[C@H]2OC(=O)N(CCc3cccc(Cl)c3)[C@H]2C1` stands -13.46%.
Under `COCC(O)CN(C)c1ccnc2ccc(Cl)cc12` (configuration not stated) stands 99.68%.
`Cc1cc(C(F)(F)F)nn1CCNC(=O)C(C)n1ccnc1C(C)C` (configuration not stated): the “Percent Effect” value is 0.9025%.
Under `CCOCc1nc(N2CCOCC2)sc1C(=O)NCc1ccco1` stands 132.8%; under `Cc1nn(C)cc1CN1CCc2nc3sccc3c(=O)n2CC1`, 108%; under `Cc1ccc(C#N)c(N2CCCC(c3nccn3Cc3cscn3)C2)n1` (configuration not stated), 8.413%.
The figure for `Cc1nn(C)c(C)c1OCC(=O)N1CCCc2c(F)ccc(F)c21` is -4.523%; for `Cc1ccc(C(=O)N2CC(C(N)=O)O[C@H](C)C2)c(F)c1` (some centres not stated) it is -9.152%.
Consider `Cc1nc(CNCc2cccnc2Oc2ccc(C)c(F)c2F)c[nH]1`, for which the “Percent Effect” value is reported as -6.11%.
On to `CCN(C)c1ccc(CNS(=O)(=O)C2CCOCC2)cc1F`, for which the “Percent Effect” value is on record as 3.098%.
The figure for `O=C([C@H]1CCCO1)N1CCc2ncnc(NC3CC3)c2CC1` is 1.456%.
Under `CCc1nncn1CCNC(=O)N1CCN(Cc2ccccc2)CC1` stands 122%.
Under `Cc1cc(C(=O)N2C[C@H](CO)C[C@H](CN3CCOCC3)C2)nc(C)n1` stands -11.42%; under `CCCOC1CCCN(Cc2nc(-c3ccc(F)cc3F)oc2C)C1` (configuration not stated), 11.6%.
Regarding `COCCN1CC(C(=O)N(C)Cc2cc(-c3cccnc3)no2)CC1=O` (configuration not stated), the “Percent Effect” value is given as -16.5%.
